Experimental data published in PubChem BioAssay (NCI).
“And” between values parts separate entries of the source, which are not always exact repeats. Identical values can stand only once. Compounds without any hit were thinned out: in the full panel of roughly 83,000, 20% have a hit.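 Results are percent growth after 48 hours of single-concentration exposure. 100 means growth as in untreated cells, lower positive values show inhibition; negative values down to -100 show cell death.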 The source made the active and inactive calls. Rule for the calls: active = growth percent below 10; inactive = the rest.

Experiments:
Experiment in all cases: NCI-60 one-dose screen, 48 h (100 = growth as untreated, 0 = no growth, -100 = all killed)
[1] = system: HCT-15 colon
[2] = system: HT29 colon
[3] = system: SNB-75 CNS
[4] = system: SNB-19 CNS
[5] = system: U251 CNS
[6] = system: PC-3 prostate
[7] = system: SK-MEL-5 melanoma
[8] = system: UACC-62 melanoma
[9] = system: LOX IMVI melanoma
[10] = system: SK-MEL-28 melanoma

Measured: growth

COc1ccc(-c2cc(C(=O)N=Nc3c(O)[nH]c4ccc(Cl)cc34)c3ccccc3n2)cc1OC
inactive: [1]; 10 µM unless noted 101% | [2]; 10 µM unless noted 117% | [3]; 10 µM unless noted 118% | [4]; 10 µM unless noted 97.1% | [5]; 10 µM unless noted 100% | [6]; 10 µM unless noted 103% | [7]; 10 µM unless noted 111% | [8]; 10 µM unless noted 89.8% | [9]; 10 µM unless noted 90.9% | [10]; 10 µM unless noted 110%

CC/C(=C(/c1ccc(O)cc1)c1ccc(OCCN(C)C(=O)CCOCCNC(=O)Cc2ccc3c(c2)CN([C@@H]2CCC(=O)NC2=O)C3=O)cc1)c1ccccc1
inactive: [1]; 1 µM 108% | [1]; 10 µM 100% | [2]; 1 µM 103% | [2]; 10 µM 91.3% | [4]; 1 µM 75.9% | [4]; 10 µM 62.1% | [5]; 1 µM 96.2% | [5]; 10 µM 92.6% | [6]; 1 µM 42.7% | [6]; 10 µM 27.4% | [7]; 1 µM 97% | [7]; 10 µM 71.5% | [8]; 1 µM 96.9% | [8]; 10 µM 85.5% | [9]; 1 µM 99.2% | [9]; 10 µM 93.6% | [10]; 1 µM 101% | [10]; 10 µM 80.2%

O=C(CCl)Nc1ccc(C(=O)/C=C/c2cc3ccccc3nc2Cl)cc1
inactive: [3]; 10 µM unless noted 51.2% and 68% | [6]; 10 µM unless noted 11.1% and 56.4%
-85.4% (active) and 19.7% (inactive): [1]; 10 µM unless noted
-83.8% (active) and 39.7% (inactive): [5]; 10 µM unless noted
-33.3% (active) and 12.9% (inactive): [8]; 10 µM unless noted
-69.5% (active) and 46.2% (inactive): [10]; 10 µM unless noted
-80% (active) and 46.6% (inactive): [4]; 10 µM unless noted
2.8% (active) and 65% (inactive): [2]; 10 µM unless noted
-78.4% (active) and 62.4% (inactive): [7]; 10 µM unless noted
active: [9]; 10 µM unless noted -97.9% and 3.63%

COc1cc(CNC(=O)C[C@H](C)CCC=C(C)C)ccc1OCc1cn(-c2cccc(C(F)(F)F)c2)nn1
inactive: [1]; 10 µM unless noted 56.8% | [2]; 10 µM unless noted 96.6% | [3]; 10 µM unless noted 65.2% | [4]; 10 µM unless noted 97.2% | [5]; 10 µM unless noted 51% | [6]; 10 µM unless noted 82.5% | [7]; 10 µM unless noted 78.8% | [8]; 10 µM unless noted 72.1% | [9]; 10 µM unless noted 80.7% | [10]; 10 µM unless noted 91.6%

COc1ccc(NC(=O)Cn2c(/C=C/c3cccc(Br)c3)nc3ccccc3c2=O)cc1
inactive: [1]; 10 µM unless noted 70.9% | [2]; 10 µM unless noted 51.9% | [4]; 10 µM unless noted 49.3% | [6]; 10 µM unless noted 79.3% | [7]; 10 µM unless noted 78.5% | [8]; 10 µM unless noted 68.4% | [9]; 10 µM unless noted 28.8% | [10]; 10 µM unless noted 70.2%
active: [3]; 10 µM unless noted -29.7% | [5]; 10 µM unless noted -1.66%

COc1ccc2[nH]cc(-c3cc4nc(-c5cn(C)c6ncc(Br)cc56)cc(N)n4n3)c2c1
active: [1]; 10 µM unless noted -70.5% | [2]; 10 µM unless noted -76.1% | [3]; 10 µM unless noted -56.9% | [4]; 10 µM unless noted -29.4% | [5]; 10 µM unless noted -76.1% | [6]; 10 µM unless noted -39.5% | [7]; 10 µM unless noted -88.3% | [8]; 10 µM unless noted -82.5% | [9]; 10 µM unless noted -97.9% | [10]; 10 µM unless noted -92.4%

Nc1nnc(-c2cncc(Br)c2)c(-c2c[nH]c3ccc(Cl)cc23)n1
inactive: [1]; 10 µM unless noted 55.4% | [2]; 10 µM unless noted 106% | [3]; 10 µM unless noted 57.2% | [4]; 10 µM unless noted 73.1% | [5]; 10 µM unless noted 83.9% | [6]; 10 µM unless noted 90.5% | [7]; 10 µM unless noted 70.4% | [8]; 10 µM unless noted 73.7% | [9]; 10 µM unless noted 77.3% | [10]; 10 µM unless noted 91.2%

O=C(N/N=C/c1ccc(Br)o1)c1[nH]c2ccc(Br)cc2c1-c1ccccc1
active: [1]; 10 µM unless noted -6.94% | [2]; 10 µM unless noted -46.2% | [3]; 10 µM unless noted -18.3% | [4]; 10 µM unless noted 0.0073% | [5]; 10 µM unless noted -75.3% | [6]; 10 µM unless noted 7.74% | [7]; 10 µM unless noted -78.5% | [8]; 10 µM unless noted 5.43% | [9]; 10 µM unless noted -62.8% | [10]; 10 µM unless noted -20.9%

COc1ccc(-c2cc(-c3cc(OC)c(OC)c(OC)c3)[nH]c(=O)c2C#N)cc1
inactive: [1]; 10 µM unless noted 81% | [2]; 10 µM unless noted 103% | [5]; 10 µM unless noted 42.2% | [6]; 10 µM unless noted 70.9% | [7]; 10 µM unless noted 64.9% | [8]; 10 µM unless noted 59.3% | [9]; 10 µM unless noted 40.2% | [10]; 10 µM unless noted 51.9%
active: [3]; 10 µM unless noted -22.4% | [4]; 10 µM unless noted 8.18%

CC/C(=C(/c1ccc(O)cc1)c1ccc(OCCN(C)C(=O)COCCOCCNC(=O)Cc2ccc3c(c2)CN([C@@H]2CCC(=O)NC2=O)C3=O)cc1)c1ccccc1
inactive: [1]; 1 µM 107% | [1]; 10 µM 105% | [2]; 1 µM 102% | [2]; 10 µM 83% | [3]; 1 µM 59.6% | [3]; 10 µM 22.7% | [4]; 1 µM 79.5% | [4]; 10 µM 47.5% | [5]; 1 µM 91.9% | [5]; 10 µM 88.7% | [6]; 1 µM 52.8% | [6]; 10 µM 24.4% | [7]; 1 µM 96.3% | [7]; 10 µM 65.8% | [8]; 1 µM 95.6% | [8]; 10 µM 88.2% | [9]; 1 µM 95.1% | [9]; 10 µM 92.1% | [10]; 1 µM 98.3% | [10]; 10 µM 74.3%

CC/C(=C(/c1ccc(O)cc1)c1ccc(OCCN(C)C(=O)COCCOCCNC(=O)c2ccc3c(c2)CN([C@@H]2CCC(=O)NC2=O)C3=O)cc1)c1ccccc1
inactive: [1]; 1 µM 105% | [1]; 10 µM 106% | [2]; 1 µM 96.6% | [2]; 10 µM 86% | [3]; 1 µM 54.5% | [3]; 10 µM 34.7% | [4]; 1 µM 85.5% | [4]; 10 µM 75.5% | [5]; 1 µM 98.3% | [5]; 10 µM 90.8% | [6]; 1 µM 49.6% | [6]; 10 µM 39.3% | [7]; 1 µM 95.2% | [7]; 10 µM 84.1% | [8]; 1 µM 93.1% | [8]; 10 µM 91.6% | [9]; 1 µM 98% | [9]; 10 µM 97.2% | [10]; 1 µM 101% | [10]; 10 µM 97.5%
